Screening data from PubChem.
Hits are enriched below; roughly 19% of the tested compounds scored in any of these assays.
IL1B secr inh: inhibitors of inflammasome signaling (IL-1 beta secretion). THP-1 LPS/ATP IL-1B secretion, AlphaLISA, 16 h; hits give low values. activity change, % at 57.5 µM. 360,000 tested, 4.7% active; in the data active = activity change below about -50%; inconclusive = mostly about -30% to -49%
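THP-1 cells pretreated 1 hr with compounds (up to 57.5 uM final), then stimulated with LPS (250 ng/mL final) plus ATP (1.25 mM final); secreted IL-1B measured by AlphaLISA after 16 hr, decreased signal indicating inhibition.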
HT1080 IDH1KD tx: HT-1080 IDH1 knockdown cell toxicity (counter line). HT-1080 IDH1 knockdown viability, ATP luminescence, 48 h. Potency, µM (top dose mostly 46.1 µM), for the others: top-dose activity, negative = toxicity, actives largely listed as cytotoxic. 360,000 tested, 2% active;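 also: potency is read from the fitted curve at half-maximal effect; 0% = DMSO wells and -100% = cell-free medium wells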
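Viability of IDH1-knockdown HT-1080 fibrosarcoma cells was assessed by CellTiter-Glo after 48 h at 37 °C with titrated compound; concentration-effect curves were classified by fit quality and response size.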
TDP1 cell CPT: growth inhibition of DT40 Tdp1-/-;hTDP1 cells with camptothecin (screen for TDP1 inhibitors); chicken DT40 Tdp1-/-;hTDP1 cells + 20 nM CPT, ATP luminescence, 48 h; 420,000 tested, 12% active; Potency, µM (top dose mostly 46.2 µM), for the others: at the highest dose activity change, negative = growth inhibition, usual class: inhibitors; also: potency is read from the fitted curve at half-maximal effect; nearly all actives have a fitted effect of over 55% in size
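Chicken DT40 Tdp1-/- cells stably complemented with human TDP1 were seeded at 400 cells/well in medium containing 20 nM camptothecin, exposed to pin-transferred compounds, and grown at 37 °C for at least 48 hr. Viability was read as ATP luminescence.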
TDP1 cell noCPT: qHTS for Inhibitors of human tyrosyl-DNA phosphodiesterase 1 (TDP1): qHTS in cells in absence of CPT | Potency, µM (highest dose often 46.2 µM), inactives show at the highest dose activity change, negative = growth inhibition, actives largely listed as inhibitors | DT40 Tdp1-/- hTDP1 cells, no CPT, ATP luminescence, 48 h | 420,000 tested, 15% active; also: potency is read from the fitted curve at half-maximal effect; nearly all actives have a fitted effect of over 55% in size
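Readout: luminescence from CellTiter-Glo after 30 min in the dark at RT. Cells: DT40 Tdp1-/- with stable hTDP1, 400/well. Exposure: compounds alone, ≥48 hr, 37 °C.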
HT1080-NT tox: kills 2HG-producing HT-1080-NT fibrosarcoma cells; HT-1080-NT fibrosarcoma viability, CellTiter-Glo ATP luminescence, 48 h; Potency, µM (doses to about 46.1 µM), for inactives: at the top dose activity, negative = less viability, most hits filed as cytotoxic; 360,000 tested, 1.6% active;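 also: NT is the 2HG producing partner of a matched IDH1 knockdown line; potency is read from the fitted curve at half-maximal effect; 0% = DMSO-treated cells and -100% = media-only wells without cells; nearly all actives have a fitted effect of over 55% in size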
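A 48-hour cytotoxicity screen used HT-1080-NT cells plated 2 hours before compound delivery. ATP-based CellTiter-Glo luminescence measured viability, normalized to DMSO and no-cell controls.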
An asterisk follows results filed as active; u = inconclusive; x = no result given; [ ] = another dose, or the depositor's remark. Unless noted, calls follow the shape of the dose curve; as a rule, active = well fitted curve in the direction sought with a large enough effect; inconclusive = small, poorly fitted or top-dose-only effect, or another doubt; inactive = no such curve, though single readings can be large; an effect the other way counts as inactive or inconclusive. Unless noted, % is scaled to controls: 0 for no effect and ±100 for the full control effect.

SMILES	IL1B secr inh	HT1080 IDH1KD tx	TDP1 cell CPT	TDP1 cell noCPT	HT1080-NT tox
Cc1cccn2c(=O)c(C(=O)NCc3cccc(F)c3)cnc12	x	x	-3%	u	x
CC(=O)NC(c1ccc([N+](=O)[O-])cc1)c1c(O)ccc2ccccc12 (stereo not given)	-9	u	-29%	u	-25%
Cc1nc([N+](=O)[O-])cn1CC(=O)c1ccc(Br)cc1	14	9%	-12%	-26%	11%
CCN(CC)CCNc1c(C)cc(CO)c(Cl)c1C	-4	-11%	11%	-8%	-4%
CCc1ccc(OCC2c3cc(OC)c(OC)cc3CCN2C(=O)COc2ccccc2)cc1 (stereo not given)	x	x	u	16µM*	x
Cn1c(=S)c2[nH]c(SCC3CCCO3)nc2n(C)c1=O (stereo not given)	-88*	-8%	1.3µM*	1.2µM*	0%
COc1ccc(N2CCN(S(=O)(=O)Cc3ccccc3)CC2)cc1	-1	2%	-20%	-25%	21%
COc1ccccc1Cc1c(-c2ccc(F)cc2)nc2ccc(Br)cn12	4	u	u	u	u
COc1ccc(C(=O)NCc2ccc(C)cc2)cc1S(=O)(=O)N1CCOCC1	-21	1%	-11%	0%	-4%
Cc1ccc2[nH]cc(S(=O)(=O)c3ccc(F)cc3)c(=O)c2c1	-6	-2%	u	9.2µM*	-4%
O=C(Nc1nccs1)c1sc2ccccc2c1Cl	31	u	u	21µM*	-29%
O=c1c(-c2cc(F)cc(F)c2)nc2cnc(N3CCOCC3)nc2n1C[C@H]1CCCO1	x	x	9%	13%	x
Cc1ccc(CCNC(=O)C23CN(Cc4ccccc4)CC2C(c2ccc([N+](=O)[O-])cc2)=NO3)cc1 (stereo not given)	u	-4%	21µM*	u	16%
COC(=O)c1ccc(N2CCN(C)CC2)c(NC(=O)COc2ccc(C)cc2)c1	-16	-8%	u	-16%	24%
CCCCCCN(C(=O)CCCCCN1C(=O)NC(c2ccc([N+](=O)[O-])cc2)C(C(=O)OCc2ccccc2)=C1C)C(C(=O)NCCCC)C1CCCCC1 (stereo not given)	15	0%	u	5.8µM*	2%
C#CCOCCOCCOCCNc1nc(N2CCN(C(=O)CCCCCCCCCCNC(=O)[C@@H](CCSC)n3cc(CCO)nn3)CC2)nc(N2CCN(C(=O)CCCCCCCCCCNC(=O)[C@H]([C@@H](C)CC)n3cc(CCCCCN)nn3)CC2)n1	-72*	u	u	16µM*	u
Cc1nc(-c2ccc(S(=O)(=O)Oc3ccc(Cl)cc3Cl)s2)cs1	-1	u	13µM*	18µM*	u
Cc1nc2c(ccc3c2ccc2nc(C)sc23)s1	-19	5%[9.24 µM]	12%	2%	16%
Cc1cccc(N2CCN(S(=O)(=O)c3ccc4c(c3)C(C(C)C)C(=O)N4)CC2)c1C (stereo not given)	x	x	5.2µM*	12µM*	x
O=C(Cc1ccc(NC(=O)C2CCN(C(=O)CCc3ccccc3)CC2)cc1)Nc1ccc(C(=O)N2CCOCC2)cc1	22	4%	u	16µM*	4%
CCOc1ccc2nc(SCC(=O)c3ccccc3)sc2c1	u	u	-12%	u	-5%
CC(OC(=O)c1nc(Cl)ccc1Cl)C(=O)Nc1ccc2c(c1)OCCO2 (stereo not given)	24	0%	-3%	-21%	9%
Clc1ccc(OCCCCCN2CCOCC2)cc1	3	-6%	u	u	-11%
COc1ccc(CCN2CC(C(=O)N3CCC(O)(c4ccccc4)CC3)CCC2=O)cc1 (stereo not given)	15	-2%	-5%	-27%	1%
CCC(C)NCCOCCOc1ccc(Cl)c(C)c1C (stereo not given)	-9	21µM*	15µM*	13µM*	u
SMILES	IL1B secr inh	HT1080 IDH1KD tx	TDP1 cell CPT	TDP1 cell noCPT	HT1080-NT tox
O=C(N/N=C/c1ccc(OC(F)F)cc1OC(F)F)c1ccc(Br)cc1	16	13%	-10%	21%	15%
COc1ccc(OCC(=O)NNC(=O)C2CCN(c3ncnc4sc(C)c(C)c34)CC2)cc1	-10	-9%	-21%	-11%	0%[9.24 µM]
CC(=O)Nc1ccc(S(=O)(=O)N2CCc3cc4c(cc3C2)OCCCO4)cc1	7	-1%	21µM*	u	-13%
CC(C)(C)OC(=O)NCCCC[C@H](NC(=O)c1[nH]cnc1C(=O)N[C@@H](Cc1ccccc1)C(=O)OC(C)(C)C)C(=O)OC(C)(C)C	-56*	-17%	21µM*	9.2µM*	-5%
CC(C)CCCCCCNC(=S)Nc1ccc(S(=O)(=O)N2CCOCC2)cc1	-82*	u	16µM*	13µM*	u
O=C(NC(=S)N1CCN(Cc2ccccc2)CC1)c1cccnc1	17	26%	16µM*	21µM*	11%
Cn1c(=O)c2cc(S(=O)(=O)N3CCOCC3)ccc2n(C)c1=O	-2	-4%	-20%	1%	-12%
Oc1ccc(C[C@H]2CNC(=S)N2CC2CCCN2C[C@H](Cc2ccccc2)N2C[C@H](Cc3ccc(O)cc3)N(CC3CCCCC3)C2=S)cc1 (stereo not given in full)	u	26µM*	u	21µM*	u
CCc1ccc(CN(C)CC(=O)Nc2sccc2C#N)cc1	6	-6%	u	u	1%
CCc1nc2c(OCc3ccc(Cl)cc3)cccn2c1N(C)C(=O)c1ccc2c(c1)OCO2	-6	-14%	u	u	-22%
Cc1ccc(OCC(=O)N/N=C\c2c(C)[nH]n(-c3ccccc3)c2=O)c([N+](=O)[O-])c1	127	-23%	3.7µM*	4.1µM*	-16%
CCN(CC)S(=O)(=O)c1ccc(Nc2nc3ccccc3n3nnnc23)cc1	3	-19%	23µM*	16µM*	-19%
N#Cc1cccc(C#N)c1NCC1CCCO1 (stereo not given)	1	19%	1%	3%	u
COc1ccc(S(=O)(=O)N2CCCCCC2)cc1NC(=O)Cc1ccccc1	16	4%	3%	9%	0%
COC(=O)C1CCN(Cc2ccc3c(c2)CN(C(=O)c2cc4ccccc4n2C)CCO3)CC1	x	x	12%[9.04 µM]	u	x
O=C(Nc1ncc(Cc2ccccc2)s1)C1CCCO1 (stereo not given)	-9	1%	6%	-14%	3%
Cc1cc(C)c(NC(=O)CSc2ccc(-c3ccccn3)nn2)c(C)c1	24	3%	23µM*	23µM*	0%
Cc1ccc(NCc2nnc(SCC(=O)N3CCCc4ccccc43)o2)c(C)c1	-20	u	5.8µM*	18µM*	-9%
c1ccc2c(-c3cncc4ccccc34)cncc2c1	-2	u	u	u	u
